The values that follow come from PubChem BioAssay.

Active and inactive are the calls of the source.

Assay [1] in a line: binders of probe aFSTL3 on microarray, primary screen, stem cell growth factor project, biochemical, small-molecule microarray, fluorescence 635/667 (AID 1064).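 Note: measures binding of the biotinylated anti-FSTL3 antibody to printed compounds.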 Particulars: higher = more signal.
The nature of assay [2]: binders from COS7 lysate, DM2A8 probe, primary screen, torsin A project, cell lysate, small-molecule microarray, fluorescence 635/667 (AID 1065). Particulars: higher = more signal, COS7 lysate expressing mutant human TOR1A.
Assay [3] can be described thus: binders of probe aFGF2 on microarray, primary screen, stem cell growth factor project, biochemical, small-molecule microarray, fluorescence 635/667 (AID 1067).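 Note: measures binding of biotinylated aFGF2 protein to printed compounds on slides; z-score merges feature fluorescence and signal-to-noise across triplicate slides.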 Particulars: higher = more signal.
A short description of assay [4]: binders of probe aFGF10 on microarray, primary screen, stem cell growth factor project, biochemical, small-molecule microarray, fluorescence 635/667 (AID 1071).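 Note: score merges 667 nm spot intensity and signal to noise from triplicate slides.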 Particulars: higher = more signal.
The target in assay [5] is Neurogenic locus notch homolog protein 2 (Homo sapiens) (UniProt Q04721). The experiment in a line: Notch2 binders on small-molecule microarrays, primary screen, biochemical, small-molecule microarray, 635 nm fluorescence, stem cell growth factors (AID 1073). The conditions noted are these: Notch2 binding, higher = more signal.
The target of assay [6] is Pro-neuregulin-1, membrane-bound isoform (Homo sapiens) (UniProt Q02297). Description: NRG1 binders on small-molecule microarrays, primary screen, psychiatric disease protein project, biochemical, small-molecule microarray, fluorescence 635/667 (AID 1075).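 Note: score combines 667 nm spot fluorescence with signal to noise.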 The conditions noted are these: NRG1 binding, 635 nm fluorescence, higher = more signal.
In assay [7] the test system is Neuregulin-1 EGF-like domain. Description: binders of neuregulin-1 EGF-like domain, primary screen, biochemical, small-molecule microarray, 635 nm fluorescence (AID 1081).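 Note: binding of the protein to compounds printed on small-molecule microarray slides.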 The conditions noted are these: small-molecule microarray binding, higher = more signal.
Assay [8] is described as follows: FRG1 promoter luciferase signal modulators, primary screen, FRG1 inhibition for FSHD, cell-based, C2C12 myotubes, firefly/Renilla luciferase, luminescence (AID 1084). Particulars: higher = more signal, called active from +8 up or from −8 down.
The nature of assay [9]: binders of probe aFST on microarray, primary screen, stem cell growth factor project, biochemical, small-molecule microarray, fluorescence 635/667 (AID 1086).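 Note: score merges 667 nm fluorescence with signal-to-noise of each printed compound spot.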 The conditions noted are these: higher = more signal.
Assay [10] in a line: binders of probe aHhip on microarray, primary screen, stem cell growth factor project, biochemical, small-molecule microarray, fluorescence 635/667 (AID 1087).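 Note: score merges spot fluorescence at 667nm with spot signal to noise ratio.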 The conditions noted are these: higher = more signal.
The subject of assay [11] is PRMT1 (protein arginine N-methyltransferase 1). Description: PRMT1 binders on small-molecule microarrays, primary screen, biochemical, small-molecule microarray, 635 nm fluorescence (AID 1088).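 Note: binding of Prmt1 protein to compounds spotted on small-molecule microarray slides.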 The conditions noted are these: small-molecule microarray binding, higher = more signal.
The nature of assay [12]: yeast growth modulation, basal conditions, primary screen, YJM789 clinical isolate, OD600, 24 h (AID 1089).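 Note: growth of clinical yeast isolate S. cerevisiae YJM 789 seeded 1000 cells per well; test concentration not given here.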 Particulars: S. cerevisiae YJM789 growth, higher = more signal, called active from +8 up or from −8 down.
The nature of assay [13]: fission yeast growth modulation, primary screen, strain 972, OD600, 24 h, no modulator (AID 1090).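 Note: basal condition with compound alone and no growth modifier present; test concentration not given here.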 Particulars: S. pombe 972 growth, higher = more signal, called active from +8 up or from −8 down.
Assay [14] is described as follows: S. cerevisiae growth modulation with rapamycin, primary screen, strain BY4716, OD600, 96 h (AID 1091). Note: test concentration not given here. The conditions noted are these: higher = more signal, called active from +8 up or from −8 down.
The target of assay [15] is Torsin-1A-interacting protein 2 (Homo sapiens) (UniProt Q8NFQ8). Description: LULL1 binders on small-molecule microarray, primary screen, cell lysate, human LULL1 lysate, 635/667 nm fluorescence (AID 1092).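 Note: probe is lysate of COS7 cells overexpressing human LULL1; score merges per-feature 667 nm fluorescence with signal-to-noise.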 The conditions noted are these: hLULL1 lysate binding, 635 nm fluorescence, higher = more signal.
The nature of assay [16]: E. coli growth modulation, two-sided OD650, primary screen, E. coli filamentation project, strain DRC41, 24 h (AID 1093).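 Note: MC1000 strain lacking acrAB efflux and sulA so SOS filamentation is blocked; test concentration not given here.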 Particulars: OD650, 24 h, higher = more signal, called active from +8 up or from −8 down.
Assay [17] is described as follows: small-molecule microarray binders of probe aLefty2, primary screen, biochemical, biotinylated probe, 635/667 nm fluorescence (AID 1094).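 Note: score merges spot fluorescence near 667 nm with spot signal-to-noise ratio.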 Particulars: higher = more signal.
Assay [18] deals with Noggin (protein binding on small-molecule microarray). Description: Noggin binders on small-molecule microarray, primary screen, biochemical, 635/667 nm fluorescence (AID 1095).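 Note: score merges 667 nm feature fluorescence with signal to noise over triplicate slides.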 Particulars: 635 nm fluorescence, higher = more signal.
In assay [19] the target is Neurogenic locus notch homolog protein 3 (Homo sapiens) (UniProt Q9UM47). Description: NOTCH3 binders on small-molecule microarray, primary screen, biochemical, 635/667 nm fluorescence (AID 1096). Particulars: NOTCH3 binding, 635 nm fluorescence, higher = more signal.
A short description of assay [20]: small-molecule microarray binders of probe aEGFR, primary screen, biochemical, biotinylated probe, 635/667 nm fluorescence (AID 1097).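 Note: probe is a biotinylated anti-EGFR antibody binding compounds printed on slides; score combines fluorescence near 667 nm and signal to noise of each spot.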 The conditions noted are these: higher = more signal.

Chain of Neurogenic locus notch homolog protein 3 (Homo sapiens) (Q9UM47 whole entry, looked up): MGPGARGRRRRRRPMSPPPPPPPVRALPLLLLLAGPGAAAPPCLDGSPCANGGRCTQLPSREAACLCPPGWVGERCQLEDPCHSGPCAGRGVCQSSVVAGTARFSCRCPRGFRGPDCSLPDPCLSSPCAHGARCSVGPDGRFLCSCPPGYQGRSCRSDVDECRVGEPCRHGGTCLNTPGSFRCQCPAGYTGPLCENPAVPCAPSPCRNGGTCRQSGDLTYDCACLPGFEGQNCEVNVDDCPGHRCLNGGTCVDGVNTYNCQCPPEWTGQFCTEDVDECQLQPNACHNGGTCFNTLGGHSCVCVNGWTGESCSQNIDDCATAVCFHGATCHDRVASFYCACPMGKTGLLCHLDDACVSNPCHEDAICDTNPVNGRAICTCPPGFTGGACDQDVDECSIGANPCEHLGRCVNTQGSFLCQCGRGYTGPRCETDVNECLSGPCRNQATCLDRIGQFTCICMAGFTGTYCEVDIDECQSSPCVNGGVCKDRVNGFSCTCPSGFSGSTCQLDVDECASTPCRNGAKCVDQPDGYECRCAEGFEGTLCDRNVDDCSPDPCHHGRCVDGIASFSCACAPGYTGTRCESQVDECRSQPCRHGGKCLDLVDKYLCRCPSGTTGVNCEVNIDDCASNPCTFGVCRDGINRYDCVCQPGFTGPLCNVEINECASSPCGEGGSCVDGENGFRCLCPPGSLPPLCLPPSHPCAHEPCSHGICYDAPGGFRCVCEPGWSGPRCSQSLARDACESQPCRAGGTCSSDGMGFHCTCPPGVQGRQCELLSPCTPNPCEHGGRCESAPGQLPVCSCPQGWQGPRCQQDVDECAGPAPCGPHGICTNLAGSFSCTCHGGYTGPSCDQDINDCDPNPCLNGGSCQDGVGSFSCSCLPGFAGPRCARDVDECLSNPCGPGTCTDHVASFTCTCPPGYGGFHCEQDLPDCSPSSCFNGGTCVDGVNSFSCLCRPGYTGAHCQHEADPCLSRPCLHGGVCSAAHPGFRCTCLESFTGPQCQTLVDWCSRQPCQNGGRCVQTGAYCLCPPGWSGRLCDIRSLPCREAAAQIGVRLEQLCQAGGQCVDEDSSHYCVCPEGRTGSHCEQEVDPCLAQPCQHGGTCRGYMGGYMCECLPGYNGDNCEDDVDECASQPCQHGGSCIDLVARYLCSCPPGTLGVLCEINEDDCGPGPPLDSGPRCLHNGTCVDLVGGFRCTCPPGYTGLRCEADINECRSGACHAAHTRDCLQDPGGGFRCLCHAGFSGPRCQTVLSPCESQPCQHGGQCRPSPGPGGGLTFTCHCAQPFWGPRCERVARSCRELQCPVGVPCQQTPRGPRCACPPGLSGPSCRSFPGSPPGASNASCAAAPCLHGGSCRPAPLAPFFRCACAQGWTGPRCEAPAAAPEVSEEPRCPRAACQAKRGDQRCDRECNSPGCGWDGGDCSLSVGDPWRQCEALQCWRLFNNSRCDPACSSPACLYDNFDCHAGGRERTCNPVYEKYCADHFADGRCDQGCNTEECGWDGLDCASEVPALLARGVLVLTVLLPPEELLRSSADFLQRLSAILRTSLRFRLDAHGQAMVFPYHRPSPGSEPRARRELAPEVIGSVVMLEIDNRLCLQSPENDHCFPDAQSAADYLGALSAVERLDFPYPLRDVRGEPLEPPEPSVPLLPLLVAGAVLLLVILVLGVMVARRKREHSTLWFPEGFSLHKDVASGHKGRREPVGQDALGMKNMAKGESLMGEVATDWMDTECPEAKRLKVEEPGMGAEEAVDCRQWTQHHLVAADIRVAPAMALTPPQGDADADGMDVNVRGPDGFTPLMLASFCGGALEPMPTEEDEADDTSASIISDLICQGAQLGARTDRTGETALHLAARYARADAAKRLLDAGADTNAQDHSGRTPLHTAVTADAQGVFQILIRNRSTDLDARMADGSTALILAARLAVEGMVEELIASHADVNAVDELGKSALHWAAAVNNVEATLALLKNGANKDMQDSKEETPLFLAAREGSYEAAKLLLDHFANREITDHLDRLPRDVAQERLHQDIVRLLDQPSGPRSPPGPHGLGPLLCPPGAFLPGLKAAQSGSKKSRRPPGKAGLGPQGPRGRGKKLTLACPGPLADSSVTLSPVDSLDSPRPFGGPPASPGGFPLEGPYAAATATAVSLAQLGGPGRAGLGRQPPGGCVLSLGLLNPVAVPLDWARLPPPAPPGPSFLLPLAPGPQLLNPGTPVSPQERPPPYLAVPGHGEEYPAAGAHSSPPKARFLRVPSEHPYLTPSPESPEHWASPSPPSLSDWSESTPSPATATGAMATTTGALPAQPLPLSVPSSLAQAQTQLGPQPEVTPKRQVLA
Chain of Torsin-1A-interacting protein 2 (Homo sapiens) (Q8NFQ8 whole entry, looked up): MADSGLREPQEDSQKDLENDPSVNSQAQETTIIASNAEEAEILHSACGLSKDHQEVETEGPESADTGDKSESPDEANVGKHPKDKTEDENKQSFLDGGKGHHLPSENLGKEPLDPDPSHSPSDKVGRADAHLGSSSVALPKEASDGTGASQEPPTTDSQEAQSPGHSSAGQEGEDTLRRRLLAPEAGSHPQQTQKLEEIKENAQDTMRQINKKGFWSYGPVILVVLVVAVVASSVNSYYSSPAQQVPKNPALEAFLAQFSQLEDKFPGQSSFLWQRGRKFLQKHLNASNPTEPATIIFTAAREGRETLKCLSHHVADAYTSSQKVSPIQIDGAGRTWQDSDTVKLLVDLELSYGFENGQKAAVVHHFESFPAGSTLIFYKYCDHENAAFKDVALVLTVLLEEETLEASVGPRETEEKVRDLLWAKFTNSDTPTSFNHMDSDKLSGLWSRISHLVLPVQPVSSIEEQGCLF
Chain of Pro-neuregulin-1, membrane-bound isoform (Homo sapiens) (Q02297 whole entry, looked up, the tested form may be a part, canonical isoform): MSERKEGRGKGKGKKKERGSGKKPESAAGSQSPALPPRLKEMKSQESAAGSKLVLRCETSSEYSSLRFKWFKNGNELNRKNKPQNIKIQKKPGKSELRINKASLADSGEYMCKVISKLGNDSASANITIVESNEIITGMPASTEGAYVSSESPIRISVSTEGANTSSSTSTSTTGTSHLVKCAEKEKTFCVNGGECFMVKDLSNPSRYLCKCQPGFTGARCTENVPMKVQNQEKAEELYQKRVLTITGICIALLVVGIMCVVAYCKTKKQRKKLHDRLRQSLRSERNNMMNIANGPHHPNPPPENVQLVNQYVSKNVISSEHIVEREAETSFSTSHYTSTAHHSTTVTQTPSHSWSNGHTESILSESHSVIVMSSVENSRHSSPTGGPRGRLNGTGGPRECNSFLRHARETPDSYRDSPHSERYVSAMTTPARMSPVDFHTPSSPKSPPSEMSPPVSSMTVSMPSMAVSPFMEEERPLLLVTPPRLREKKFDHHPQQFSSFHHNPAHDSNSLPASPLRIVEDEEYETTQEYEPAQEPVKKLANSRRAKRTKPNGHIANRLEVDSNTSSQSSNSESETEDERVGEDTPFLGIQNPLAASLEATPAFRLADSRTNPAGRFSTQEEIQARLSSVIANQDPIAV

`O=C(NCCN1CCOCC1)C1N=C(c2ccc(OCCCO)cc2)N(c2ccccc2)O1` (stereo not given): the composite z-score in [1] is 0.377; in assay [2], 1.4; in assay [3], 0.071; in assay [4], 0.318; in assay [5], 1.48; in [6], 0.561. The composite z-score in assay [7] was determined as 1.3; in assay [9], 0.524; in assay [10], 0.075; in assay [11], 1.54; in [15], 3.22; in assay [17], 0.443. Besides, the composite z-score is 1.19 in assay [18], 0.0538 in [19] and -0.0099 in [20]. Moreover, the z-score was 4.31 (inactive) in [8]; -0.101 (inactive) in assay [12]; -0.251 (inactive) in assay [13]; -0.36 (inactive) in assay [14]; 1 (inactive) in [16].
Regarding `CCC(CC)C(O)C1C=CC2C(=O)NC(=O)C2N1Nc1ccccn1` (stereo not given), the composite z-score is -0.164 in assay [1]; 0.247 in assay [2]; 0.0119 in assay [3]; 0.368 in assay [4]; 0.795 in [5]; 0.675 in assay [6]. The composite z-score was 1.12 in assay [7]; 0.305 in assay [9]; 0.0139 in assay [10]; -0.26 in assay [11]; 1.35 in assay [15]; 0.0744 in assay [17]. For the same compound, the values for the composite z-score in assay [18], in assay [19] and in assay [20] were -0.441, -0.412 and 0.148, respectively. In addition, the z-score in assay [8] is 0.32 (inactive); in assay [12], 0.188 (inactive); in assay [13], 1.22 (inactive); in assay [14], 0.315 (inactive); in [16], -0.691 (inactive).
As to `COC(=O)[C@H](Cc1ccccc1)N1CC2=C[C@@H](C3CC3)n3c(=O)n(C)c(=O)n3[C@H]2[C@@H]1[C@@H](O)Cc1ccccc1`, the composite z-score is -0.575 in assay [1]; 1.5 in assay [2]; 0.0066 in [3]; 0.369 in [4]; 0.319 in assay [5]; 0.323 in [6]. Also, the composite z-score is 0.997 in [7]; 0.559 in assay [9]; -0.296 in assay [10]; 1.06 in [11]; 2.88 in assay [15]; -0.136 in assay [17]. Moreover, the composite z-score in [18] amounted to 1.15; in [19], 1.02; in [20], 0.142. The z-score in assay [8] is 0.892 (inactive); in [12], -0.973 (inactive); in [13] it was -1.15 (inactive); in assay [14] it was 0.0538 (inactive); in assay [16], -0.89 (inactive).
As to `O=C1C[C@@](C(=O)NC2CC2)(c2ccc([N+](=O)[O-])cc2)[C@@H](c2ccc(CO)cc2I)N1C1CCCCC1`, the composite z-score in assay [1] is -0.407; in [2], 0.722; in assay [3], 0.0043; in [4], 0.496; in assay [5], 0.677; in assay [6] it was 1.04. Besides, the composite z-score was 1.34 in assay [7]; 0.419 in assay [9]; 0.075 in assay [10]; 1.53 in [11]; 2.82 in [15]; -0.05 in assay [17]. For the same compound, the composite z-score in [18] was 1.25; in assay [19], 1.07; in assay [20], -0.0828. The z-score is -0.165 (inactive) in [8]; -0.457 (inactive) in assay [12]; -0.173 (inactive) in [13]; 1.45 (inactive) in [14]; 0.233 (inactive) in assay [16].
On to `COc1ccc(-c2cc3c(c(-c4ccc(Oc5ccccc5)cc4)n2)[Si](C(C)C)(C(C)C)OC3)cn1`, for which the composite z-score in assay [1] is -0.264; in assay [2] it was -0.65; in [3], -0.163; in assay [4], 0.0106; in assay [5], 0.358; in assay [6], -0.264. For the same compound, the composite z-score is -0.502 in [7]; 0.406 in assay [9]; -0.0994 in assay [10]; 0.483 in assay [11]; -0.166 in assay [15]; -0.119 in assay [17]. In addition, the composite z-score is 0.503 in assay [18], 0.342 in assay [19] and -0.26 in assay [20]. Also, the z-score in assay [8] was -0.211 (inactive); in assay [12], 1.32 (inactive); in [13] it was 0.955 (inactive); in assay [14], 1.88 (inactive); in [16], -0.984 (inactive).
`CO[C@H]1O[C@H](CO)[C@@H](OC(=O)Nc2ccc(Oc3ccccc3)cc2)[C@H](OC(=O)Nc2ccc3c(c2)OCO3)[C@H]1OC(=O)Nc1ccc2c(c1)OCO2`: the composite z-score in assay [1] turned out to be 0.522; in assay [2], 1.24; in [3] it was 0.178; in assay [4], 1.21; in assay [5], 1.5; in assay [6] it was 1.69. Further, the composite z-score in assay [7] turned out to be 1.15; in [9] it was 0.968; in assay [10] it was 0.241; in assay [11], 1.53; in assay [15] it was 2.42; in assay [17] it was 0.25. Moreover, the composite z-score amounted to 0.39 in assay [18], 1.02 in [19] and 0.166 in assay [20]. The z-score in [8] is 5.22 (inactive); in assay [12], 1.57 (inactive); in assay [13], 1.02 (inactive); in assay [14], 2.07 (inactive); in assay [16], 2 (inactive).
With `C[N+](C)(C)CCCCCCNC(=O)[C@@H]1C[C@@H]2C(=O)N[C@@H](Cc3ccccc3)C(=O)N2[C@@H]1c1cccc(OCCO)c1`, the composite z-score was -0.0274 in assay [1]; 0.673 in assay [2]; -0.0969 in assay [3]; 0.44 in assay [4]; -0.165 in [5]; 1.2 in assay [6]. In addition, the composite z-score in assay [7] came to 1.34; in [9] it was 0.143; in [10], 0.236; in [11], 1.57; in [15] it was 2.87; in [17] it was 0.0235. Also, the values for the composite z-score in assay [18], in [19] and in [20] were 1.82, 1.09 and -0.0688, respectively. In addition, the z-score in assay [8] is 1.5 (inactive); in assay [12], -0.165 (inactive); in assay [13], 0.297 (inactive); in [14] it was -0.214 (inactive); in [16], 1.02 (inactive).
